Results filed as inconclusive are left out. Calls of active or inactive are those of the source. Rule for the calls, unless noted: active = hit-call score of the fitted dose curve at least 0.9, where 1 is the maximum; inconclusive = response in the unintended direction; inactive = score below 0.9.

Read-out in test [1]: Thyroid Hormone Responsive (THRSP), THRSP (gene 7069)
The test is described as follows: LTEA_HepaRG_THRSP: Life Technologies and Expression Analysis (LTEA) Assay for Thyroid Hormone Responsive (THRSP) using HepaRG (AID 2283536; active = hit-call score of the fitted dose curve at least 0.9, where 1 is the maximum; inactive = score below 0.9). Conditions: mRNA level, 48 h; actives raise or lower the signal. In short, it runs like this: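 qRT-PCR read-out (Fluidigm TaqMan), housekeeping-normalized (ACTB/GAPDH/POLR2A). HepaRG, 48 h chemical exposure, 8-pt half-log series from 100 uM in 0.5% DMSO, duplicates. Bidirectional curve fit vs 0.5% DMSO baseline.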

Read-out in test [2]: Cellular tumor antigen p53 (Homo sapiens) (UniProt P04637)
Briefly: LTEA_HepaRG_TP53: Life Technologies and Expression Analysis (LTEA) Assay for Tumor Protein P53 (TP53) using HepaRG (AID 2283537; active = hit-call score of the fitted dose curve at least 0.9, where 1 is the maximum; inactive = score below 0.9). The conditions noted are these: mRNA level, 48 h; actives raise or lower the signal. In short, it runs like this:
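Read-out is TP53 transcript level by microfluidic qRT-PCR, normalised to three housekeeping genes and fitted bidirectionally against DMSO. Human HepaRG cells received compounds for 48 h, highest concentration 100 uM.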

Read-out in test [3]: UDP glucuronosyltransferase (UGT1A1), UGT1A1 (gene 54658)
Briefly: LTEA_HepaRG_UGT1A1: Life Technologies and Expression Analysis (LTEA) Assay for UDP glucuronosyltransferase (UGT1A1) using HepaRG (AID 2283538; active = hit-call score of the fitted dose curve at least 0.9, where 1 is the maximum; inactive = score below 0.9). The conditions noted are these: mRNA level, 48 h; actives raise or lower the signal. In short, it runs like this:
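UGT1A1 transcript level, measured by qRT-PCR with three housekeeping genes for normalization, after 48 h treatment of human HepaRG cells (0.5% DMSO, duplicates, up to 100 uM, half-log steps, 8 points). Curves fit both directions against DMSO baseline.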

Read-out in test [4]: X-box binding protein 1 (XBP1), XBP1 (gene 7494)
The test is described as follows: LTEA_HepaRG_XBP1: Life Technologies and Expression Analysis (LTEA) Assay for X-box binding protein 1 (XBP1) using HepaRG (AID 2283540; active = hit-call score of the fitted dose curve at least 0.9, where 1 is the maximum; inactive = score below 0.9). The conditions noted are these: mRNA level, 48 h; actives raise or lower the signal. In short, it runs like this:
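Eight concentrations (half-log, highest 100 uM, 0.5% DMSO) tested in duplicate on HepaRG cells over 48 h in serum-free induction medium; qRT-PCR of XBP1 normalised to ACTB, GAPDH, POLR2A.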

Test [5] is described as follows: LTEA_HepaRG_LDH_cytotoxicity: Cytotoxicity Assessment in the Life Technologies and Expression Analysis (LTEA) Assay (AID 2283563).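 For AC50: LDH activity released into spent culture medium as a marker of cell death.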 An outline of the steps: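 Spent-medium LDH after 48 h chemical exposure of HepaRG cells in serum-free induction medium; eight concentrations, half-log dilutions from 100 uM, duplicate wells, fitted upward relative to 0.5% DMSO.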
Test [6] addresses Cellular tumor antigen p53 (Homo sapiens) (UniProt P04637). The test is described as follows: TOX21_p53_BLA_p2_ratio: Tox21 HCT-116 p53 Agonism Beta-lactamase Assay, Ratio, Phase 2 (AID 2283592). In short, it runs like this:
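DMSO-normalized, positive-direction endpoint derived from the 460 nm/530 nm FRET ratio in HCT116 p53 beta-lactamase reporter cells exposed 16 h at 37C and loaded with CCF4-AM for 2 h.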

The nature of test [7]: TOX21_p53_BLA_p3_viability: Viability Assessment in the Tox21 HCT-116 p53 Agonism Beta-lactamase Assay, Phase 3 (AID 2283593).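 Note: cells exposed to compound for 16 h before reading.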 An outline of the steps: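 HCT116 cells, 4000/well, dosed 5 h after plating by pin transfer (217-fold dilution from DMSO stock) and incubated 16 h at 37C, 5% CO2. Viability read as ATP luminescence with CellTiter-Glo after 30 min at room temperature.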

Test [8] concerns the target Cellular tumor antigen p53 (Homo sapiens) (UniProt P04637). Briefly: TOX21_p53_BLA_p3_ratio: Tox21 HCT-116 p53 Agonism Beta-lactamase Assay, Ratio, Phase 3 (AID 2283596). In short, it runs like this: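 Cells were seeded at 4000/well, rested 5 h at 37C, then dosed with DMSO compound solutions (217-fold dilution) for 16 h. CCF4-AM substrate was loaded for 2 h at room temperature, and the 460/530 nm emission ratio was fitted for gain of signal versus DMSO.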

Test [9] in a line: TOX21_p53_BLA_p4_viability: Viability Assessment in the Tox21 HCT-116 p53 Agonism Beta-lactamase Assay, Phase 4 (AID 2283597).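 Note: hits lower the luminescence signal meaning cytotoxicity.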 In short, it runs like this: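 In this multiplexed secondary endpoint, HCT116 cells (4000 per well, compound at 5 h, 16 h treatment) received CellTiter-Glo after the beta-lactamase read. Luminescence after 30 min RT reflects ATP, and falling signal marks cytotoxicity.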

Test [10] concerns the target Cellular tumor antigen p53 (Homo sapiens) (UniProt P04637). Briefly: TOX21_p53_BLA_p5_ratio: Tox21 HCT-116 p53 Agonism Beta-lactamase Assay, Ratio, Phase 5 (AID 2283599). In short, it runs like this:
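HCT-116 p53-bla cells (4000/well) plated 5 h, dosed with compound (217-fold DMSO dilution) for 16 h at 37 C; CCF4-AM substrate 2 h at room temperature. Activity is the 460/530 nm emission ratio (405 nm excitation), fitted in gain-of-signal direction versus DMSO.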

Test [11] is described as follows: TOX21_p53_BLA_p5_viability: Viability Assessment in the Tox21 HCT-116 p53 Agonism Beta-lactamase Assay, Phase 5 (AID 2283600). In short, it runs like this: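 Here cell health was gauged by ATP levels in wells holding 4000 cells, each treated 16 h with DMSO-delivered compounds at 217-fold dilution; reduced luminescence marked toxicity.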
For test [12], the target named is Cellular tumor antigen p53 (Homo sapiens) (UniProt P04637). Briefly: TOX21_p53_BLA_p4_ratio: Tox21 HCT-116 p53 Agonism Beta-lactamase Assay, Ratio, Phase 4 (AID 2283601). An outline of the steps:
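HCT-116 p53 beta-lactamase reporter cells (4000/well) preincubated 5 h, then compound (217-fold dilution of DMSO stock) for 16 h at 37C. CCF4-AM substrate added 2 h at room temperature; 460/530 nm emission ratio fitted upward versus DMSO.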

Test [13] can be described thus: Tanguay_ZF_120hpf_MORT_legacy: (Legacy) Oregon State University Tanguay Lab 120 Hour Post-fertilization zebrafish Assay for Mortality (AID 2283633). In short, it runs like this:
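Single dechorionated Tropical 5D embryos were held with test chemical (0.64% DMSO final) from 6 to 120 hpf at 28C under foil. Deaths at 24 or 120 hpf were recorded as binary calls, analysed for increase over DMSO controls.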

The nature of test [14]: Tanguay_ZF_120hpf_YSE_legacy: (Legacy) Oregon State University Tanguay Lab 120 Hour Post-fertilization zebrafish Assay for Yolk Sac Edema (AID 2283634). An outline of the steps: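 Single dechorionated embryos were held in sealed plates at 28C with test chemical (0.64% DMSO final) from 6 hpf until 120 hpf. Edema of the yolk sac was then recorded as a binary endpoint; non-mortality endpoints were skipped for dead embryos.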

Test [15] is described as follows: Tanguay_ZF_120hpf_AXIS_legacy: (Legacy) Oregon State University Tanguay Lab 120 Hour Post-fertilization zebrafish Assay for Body Axis Malformation (AID 2283635). In short, it runs like this:
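Each dechorionated embryo was exposed alone from 6 hpf, with DMSO at 0.64% (vol/vol) and trimethyltin chloride 5 uM as positive control. Axis malformation was recorded at 120 hpf unless the embryo had died.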

Test [16] can be described thus: Tanguay_ZF_120hpf_SNOU_legacy: (Legacy) Oregon State University Tanguay Lab 120 Hour Post-fertilization zebrafish Assay for Snout Malformation (AID 2283637). In short, it runs like this:
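Binary brightfield scoring of snout malformation at 120 hpf. Dechorionated 5D wild-type embryos, one per well, static exposure from 6 hpf at 28C, sealed and dark; final DMSO 0.64% (vol/vol), DMSO as baseline; 5uM trimethyltin chloride positive control.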

Test [17] in a line: TOX21_p53_BLA_p2_viability: Viability Assessment in the Tox21 HCT-116 p53 Agonism Beta-lactamase Assay, Phase 2 (AID 2283591).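 Note: compound exposure lasted 16 h at 37 °C; actives lower the ATP signal meaning cytotoxicity.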 In short, it runs like this:
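HCT116 p53-bla cells, 4000/well, dosed after 5 h plating (217-fold dilution of DMSO stocks) and incubated 16 h at 37C. Viability taken as cellular ATP by CellTiter-Glo luminescence after 30 min RT; signal loss marks cytotoxicity.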

Test [18] in a line: Tanguay_ZF_120hpf_EYE_legacy: (Legacy) Oregon State University Tanguay Lab 120 Hour Post-fertilization zebrafish Assay for Eye Malformation (AID 2283636).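 Note: binary presence or absence of eye malformation scored by brightfield in 120 hpf larvae.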 In short, it runs like this:
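5D wild-type embryos, pronase-dechorionated at 4 hpf; static exposure 6–120 hpf, 28C, dark; DMSO 0.64% final; 5uM trimethyltin chloride positive control. Binary eye-defect scoring at 120 hpf; dead embryos not scored.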

Test [19] is described as follows: ATG_XTT_Cytotoxicity: Cytotoxicity Assessment in the Attagene TRANS-FACTORIAL HepG2 Assay (AID 2283584). An outline of the steps:
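24 h chemical exposure of reporter-transfected HepG2; XTT signal loss vs DMSO indicates cytotoxicity.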

Sequence of Cellular tumor antigen p53 (Homo sapiens) (P04637 whole entry, looked up): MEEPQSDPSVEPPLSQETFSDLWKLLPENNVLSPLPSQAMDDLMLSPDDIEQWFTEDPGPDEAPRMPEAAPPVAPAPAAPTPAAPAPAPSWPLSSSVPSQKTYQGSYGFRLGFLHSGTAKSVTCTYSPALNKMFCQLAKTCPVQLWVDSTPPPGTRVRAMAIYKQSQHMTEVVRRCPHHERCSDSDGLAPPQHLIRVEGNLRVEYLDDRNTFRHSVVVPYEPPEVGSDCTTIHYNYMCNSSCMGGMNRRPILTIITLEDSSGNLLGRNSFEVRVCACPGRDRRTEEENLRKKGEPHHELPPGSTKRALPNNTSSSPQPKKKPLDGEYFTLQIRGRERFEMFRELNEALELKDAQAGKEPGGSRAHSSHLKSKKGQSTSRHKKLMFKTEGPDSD

Turning to `CNC(=O)[C@H]1O[C@@H](n2cnc3c(NCc4cc(Cl)ccc4OCc4cc(C)no4)ncnc32)[C@H](O)[C@@H]1N`, the call in [1], in [2], in [3], in [4], in [5] and in test [6] was inactive. The call in test [7], in test [8], in test [9], in test [10], in test [11] and in test [12] was inactive. For the same molecule, the molecule was classed as inactive in test [13], in test [14], in test [15] and in test [16].

Regarding `Cc1ccc(N(C)C)cc1`, the outcome in [1], in test [2], in test [4], in [5], in test [17] and in test [7] was inactive. In addition, the result in test [8], in test [9], in test [10], in test [11], in test [12] and in [13] was inactive. Also, the molecule was classed as inactive in test [14], in test [15], in test [18] and in test [16]. In test [3], the concentration at half-maximal activity (AC50) was 26.6 µM (active).

Take `CCCCc1ccc2c(n1)[C@@H](c1ccc(OC)cc1C[C@H](C)C(=O)O)[C@H](C(=O)O)[C@H]2c1ccc2c(c1)OCO2`: the molecule was called inactive in test [1], in test [2], in test [3], in test [4], in test [5] and in test [17]. The molecule was classed as inactive in [7], in test [9], in test [10], in test [13], in [14] and in test [15]. Also, the outcome in test [18] and in test [16] was inactive.

For `Cc1ccc(C)c(O)c1C`, the molecule was called inactive in test [1], in [2], in [3], in test [4], in [5] and in test [6]. Moreover, the outcome in test [7], in [8], in test [9], in [10], in [12] and in test [13] was inactive. For the same molecule, the molecule was called inactive in test [14], in test [15], in test [18] and in test [16].

As to `CCc1c(C(=O)NN2CCCCC2)nn(-c2ccc(Cl)cc2Cl)c1-c1ccc(Br)cc1`, the result in test [1], in test [6], in test [8], in test [10], in [11] and in [12] was inactive. In addition, the molecule was classed as inactive in test [13], in [14], in [15], in test [18] and in test [16]. The AC50 in [2] is 29.8 µM (active); in test [3], 58.1 µM (active); in test [4] it was 74.9 µM (active); in [5] it was 61.6 µM (active); in test [17], 5.6 µM (active); in [7] it was 9.14 µM (active). The AC50 in test [9] is 2.1 µM (active).

For the molecule `CCOC(=O)CCC(=O)OCC`, the outcome in test [1], in test [2], in test [3], in [4], in test [5] and in test [19] was inactive. The outcome in test [17], in [8], in [10], in test [11], in test [12] and in [13] was inactive. The outcome in [14], in [15], in test [18] and in test [16] was inactive.

For the molecule `C=CCc1ccc(O)c(OC)c1`, the outcome in [1], in test [2], in test [3], in [4], in test [5] and in test [17] was inactive. For the same molecule, the result in test [6], in test [7], in test [8], in test [10], in test [11] and in test [12] was inactive. The outcome in test [13], in [14], in test [15], in test [18] and in test [16] was inactive.

For `NCC1(Cc2noc(=O)[nH]2)CCCCC1`, the result in [1], in [2], in test [3], in test [4], in test [5] and in test [7] was inactive. Also, the result in [9], in test [10], in test [12], in test [13], in test [14] and in test [15] was inactive. The molecule was called inactive in test [18] and in [16].

Values taken from PubChem BioAssay (EPA / NIEHS).
